Bioassay records: PubChem, several laboratories
An excerpt weighted towards active compounds, which were near 3% of everything screened.
ROMK primary = ROMK potassium channel modulators, primary screen, cell-based, thallium flux, MLSMR library | B-score at 10 µM | hit rate 2% among 130,000 | ATP-sensitive inward rectifier potassium channel 1 (Homo sapiens), P48048 | Tet-inducible ROMK, thallium flux fluorescence; actives lie on both sides;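 active means signal ratio slope over the read window, or its plate-corrected B-score, at least 3 SD from the plate mean, either direction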;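 further: B-score of the F/F0 ratio slope over 7 to 12 s after thallium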
14-3-3 Bad PPI = inhibitors of 14-3-3 zeta/Bad binding, primary screen, biochemical, TR-FRET, bovine 14-3-3 zeta | 14-3-3 protein zeta/delta (Bos taurus), P63103 | TR-FRET 14-3-3zeta/Dy647-pBad peptide displacement, 1 h | inhibition, % at 21.7 µM | hit rate 0.71% among 220,000 | AID 781, 2007;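 active means inhibition above about 70%, limit read from the data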;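 further: 0% = full 14-3-3 plus peptide FRET controls and 100% = background without 14-3-3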
Target sequence (P63103 whole entry, looked up): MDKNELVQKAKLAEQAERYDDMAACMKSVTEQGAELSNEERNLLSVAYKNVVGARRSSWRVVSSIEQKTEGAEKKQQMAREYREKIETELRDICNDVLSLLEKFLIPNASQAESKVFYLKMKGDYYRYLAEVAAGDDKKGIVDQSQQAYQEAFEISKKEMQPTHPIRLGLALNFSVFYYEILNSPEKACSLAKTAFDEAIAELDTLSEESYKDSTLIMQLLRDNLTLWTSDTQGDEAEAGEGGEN
Efa HMGR inh = inhibitors of E. faecalis class II HMGR, primary screen, biochemical, Enterococcus faecalis; HMG-CoA reductase (Enterococcus faecalis, mvaE); purified E. faecalis HMGR, NADPH absorbance 340 nm kinetic; inhibition, % at 10 µM; hit rate 0.41% among 190,000; AID 1066, 2008;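 active means inhibition above a set limit, the median over all tested compounds plus 3 SD, cut at about 9.5% in these data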;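 further: enzyme runs in reverse so mevalonate oxidation gives rising NADPH absorbance; 0% = complete reaction with DMSO and 100% = background rate lacking mevalonate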
zVAD death inh = inhibitors of zVAD-triggered necroptosis, primary screen, L929 cells | L929 zVAD necroptosis rescue, ATP luminescence, 24 h; with zVAD 60 µM | viability rescue, % at 10 µM | hit rate 0.38% among 220,000;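 active means activation, scaled between plate controls, above about 75%, limit read from the data; inactive means activation under that limit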;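 further: 0% = zVAD with DMSO and 100% = DMSO alone without zVAD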
m-calpain inh = inhibitors of pig calpain II, primary screen, biochemical, fluorogenic peptide substrate, 1536-well; hit rate 0.37% among 220,000; inhibition, % at 16 µM; AID 1236, 2008; purified calpain II, 30 min;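 active means inhibition above about 50%, limit read from the data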
TNF death inh = inhibitors of TNF-alpha triggered necroptosis, primary screen, cell-based, Jurkat FADD-/-, single concentration; hit rate 0.068% among 220,000; Jurkat FADD-/- TNF necroptosis rescue, ATP luminescence, 24 h; 0 = TNF only, 100 = no-TNF cells; AID 463075, 2010; activation (protection from cell death), % at 10 µM;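 active means activation, meaning protection from cell death, of at least 50% relative to plate controls; inactive means activation below 50%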;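 further: necroptosis triggered by 40 ng/mL TNF-alpha added together with compound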
ROMK retest = ROMK channel modulator hit retest, confirmation, cell-based, thallium flux, duplicate, resupplied hits; shares compounds with ROMK primary; fluorescence ratio; stronger effect = lower value; normalized thallium flux (F/F0 slope) at 10 µM; hit rate 54% among 3,000; AID 1917, 2009;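 active means Flux at 10 µM at least 3 SD below or above vehicle control mean in one or both replicates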
Numbers without * were called inactive; ? = inconclusive; nt = not tested or not shown.

SMILES	ROMK primary	14-3-3 Bad PPI	Efa HMGR inh	zVAD death inh	m-calpain inh	TNF death inh	ROMK retest
CSc1ccc(/C=C(\NC(=O)c2ccccc2)C(=O)NN)cc1	nt	1	nt	0	5	2	0.074
O=C(Nc1ccc2c(c1)OCO2)c1cc(-c2ccncc2)nc2ccccc12	nt	-11	1	40	-36	-1	0.068*
CC(/C=N/NC(=O)c1cc(-c2ccncc2)nc2ccccc12)=C\c1ccco1	3.7*	-10	-1	0	-142	-19	0.09
CCc1[nH]nc2c1C(c1ccsc1)C(C#N)=C(N)O2 (centres undefined)	-4.3*	-6	-4	0	-19	-7	0.063*
Cc1ccn2c(-c3csc(NCc4ccccc4)n3)c(C)nc2c1	-4.7*	18	-2	0	-1	-2	0.06*
Cc1ccc(N2NC(=O)/C(=C\c3cc4c(cc3[N+](=O)[O-])OCO4)C2=O)cc1C	-4.9*	-19	-2	0	-23	-11	0.048*
COc1ccc2nccc(/C=C/c3ccnc4ccc(OC)cc34)c2c1	nt	4	nt	2	17	2	nt
Cn1c2ccccc2n2c(=O)c(=O)n(CC(=O)c3ccc(Cl)cc3)nc12	0.31	-8	2	0	-38	1	nt
C=CCNC(=O)/C(C#N)=C\c1cc(Cl)c(OCC)c(OC)c1	-2.9*	-3	-4	0	29	1	0.044*
Nc1c(C=C2C=CC(=O)C=C2)c(=O)nc2snc(SCc3ccccc3)n12	nt	-3	nt	1	12	1	?
CCCCN(CCCC)C(=S)N/N=C/c1c(C)[nH]n(-c2ccccc2)c1=O	nt	3	-3	24	16	-23	nt
CC(=O)N/N=C/c1cc(C)n(-c2ccc(Br)cc2)c1C	nt	-3	1	0	-6	0	nt
CCn1c(=O)c(C)nn2c3ccccc3nc12	nt	37	-5	2	-12	1	0.073
CCc1ccc2c(c1)C(c1ccc(N3CCOCC3)cc1)=NNC(c1ccncc1)=N2	0.39	-9	-5	0	-69	0	nt
O=C1c2cccc3c(N4CCCCC4)ccc(c23)C(=O)N1CCO	-5.3*	-4	0	0	14	-5	0.035*
COc1cc(/C=C2/CC/C(=C/c3ccc(O)c(OC)c3)C2=O)ccc1O	nt	-4	nt	5	7	-25	0.051*
CC(CCc1ccccc1)NC(=O)CN1CCN(c2ccccc2)CC1 (centres undefined)	-2.9*	-8	-8	13	-3	1	0.061*
C=CCNC(=O)COC(=O)c1cc(S(=O)(=O)N2CCOCC2)ccc1N1CCCCC1	0.28	-6	2	0	-17	2	nt
Cc1ccc(/C=N/Nc2nc(N3CCCCC3)nc(N3CCCCC3)n2)o1	-1.7	-12	4	1	13	2	nt
COCCCNC(=O)c1cccn2c(=O)c3cc4ccccc4cc3nc12	nt	-9	-4	2	-99	-4	0.054*
COc1cc(NCCCCCCCN)c2ncccc2c1	-5.1*	10	-4	2	17	-4	0.062*
CCCc1cc(C(=O)NNC(=S)NC(C)c2ccccc2)cs1 (centres undefined)	-0.16	-8	5	1	32	0	nt
